PubChem BioAssay AID1851 (National Center for Advancing Translational Sciences (NCATS), 2009)
Hit rate of the full screen: of about 16,000 compounds, about 4,000 (25%) were called active. Roughly 26% stayed inconclusive and do not appear here. The list is a sample of the results. Unmarked numbers belong to inactive results. The call rests on the fitted dose curve; in most records, active means well fitted curve in the direction sought with a large enough effect; inconclusive means small, poorly fitted or top-dose-only effect, or effect the other way; inactive means no such curve, though single readings can be large or run the other way.

target: Cytochrome P450 2C9 (Homo sapiens) (UniProt P11712); test: Cytochrome panel assay with activity outcomes; settings: recombinant CYP, pro-luciferin dealkylation, luminescence, p450-cyp2c9; series mostly up to 57.1 µM
On the % scale 0 is the no-effect control and ±100 the full control effect.

Chain of Cytochrome P450 2C9 (Homo sapiens) (P11712 whole entry, looked up): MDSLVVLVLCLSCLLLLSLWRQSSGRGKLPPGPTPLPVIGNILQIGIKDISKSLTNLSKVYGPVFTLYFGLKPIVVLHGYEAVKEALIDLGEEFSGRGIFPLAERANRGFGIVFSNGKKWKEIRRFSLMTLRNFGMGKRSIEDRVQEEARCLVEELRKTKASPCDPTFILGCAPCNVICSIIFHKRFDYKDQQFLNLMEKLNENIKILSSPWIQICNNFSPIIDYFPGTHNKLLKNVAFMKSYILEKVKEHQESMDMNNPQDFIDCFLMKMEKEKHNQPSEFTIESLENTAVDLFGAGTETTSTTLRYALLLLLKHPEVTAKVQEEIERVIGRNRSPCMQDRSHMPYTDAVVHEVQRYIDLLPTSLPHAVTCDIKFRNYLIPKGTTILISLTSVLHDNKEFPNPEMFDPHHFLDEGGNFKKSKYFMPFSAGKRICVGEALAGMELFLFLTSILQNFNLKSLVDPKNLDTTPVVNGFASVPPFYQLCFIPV

Row | SMILES | AC50 | activity, negative = inhibition
1 | CCOc1ccc(C(=O)Nc2cccc(-c3cc4ccccc4oc3=O)c2)cc1[N+](=O)[O-] | 1.41 µM (active) | –
2 | CN(Cc1ccco1)c1cc(-c2ccoc2)ncn1 | – | -1.76% [at 2.29 µM]
3 | Cc1cc(C)nc(Nc2ncc(O)n2-c2ccccc2)n1 | inactive | –
4 | CCn1ccnc1C[C@@H]1COc2ccccc2O1 | inactive | –
5 | O=c1ccc2cc(O)c(O)cc2o1 | inactive | –
6 | CCS(=O)(=O)Nc1ccc(C2=NN(C(=O)c3ccco3)C(c3ccc(C)cc3)C2)cc1 (centres undefined) | 2.24 µM (active) | –
7 | COc1cccc(/C=N/NC(=O)C(=O)NCc2cccnc2)c1 | 22.4 µM (active) | –
8 | CCCCN(CCCC)CCCOC(=O)c1ccc(N)cc1 | – | -9.19% [at 25.6 µM]
9 | C=C[C@@]1(C)CC(=O)[C@@]2(O)[C@@]3(C)[C@@H](O)CCC(C)(C)[C@@H]3[C@H](OC(=O)CCN(C)C)[C@H](OC(C)=O)[C@@]2(C)O1 | 0.126 µM (active) | –
10 | COc1ccc(C(=O)Nc2ccc(NC(=O)c3ccco3)c(Cl)c2)cc1OC | inactive | –
11 | CCOC(=O)/C(C(N)=NCCCO)=C(/O)c1ccccc1 | inactive | –
12 | CC(C(=O)Nc1ccccc1Sc1ccccc1)N(c1ccccc1)S(C)(=O)=O (centres undefined) | 4.47 µM (active) | –
13 | c1cncc(CNc2ncnc3ccc(-c4ccoc4)cc23)c1 | – | 0.357% [at 2.29 µM]
14 | CC(C)NC(=O)N1CCC2(CC1)CCN(C(=O)c1ccncc1)CC2 | inactive | –
15 | COc1cc(OC)c2c(c1Cl)O[C@@]1(C2=O)[C@H](C)CC(=O)C[C@@H]1OC | – | 7.76% [at 25.6 µM]
16 | O=C1C=C(Nc2ccc(Cl)cc2)CC(c2ccc(Cl)cc2)C1 (centres undefined) | 10 µM (active) | –
17 | S=C(S)O[C@@H]1C[C@@H]2C[C@H]1[C@@H]1CCC[C@H]21 | 3.98 µM (active) | –
18 | CCN=C(Nc1cccc(F)c1)SC1CC(=O)N(c2ccc(OC)cc2)C1=O (centres undefined) | 6.31 µM (active) | –
19 | O=c1cnc2cnc(N3CCOCC3)nc2n1C1CC1 | inactive | –
20 | O=C(c1csnn1)N1CCC2(CC1)CN(c1ccccn1)C2 | inactive | –
21 | CC(=O)NCCNc1ncnc2ccc(-c3ccccc3C)cc12 | – | -0.544% [at 2.29 µM]
22 | CCN1CCN(C(=O)C2c3cc(OC)c(OC)cc3C(=O)N3CCc4ccccc4C23)CC1 (centres undefined) | inactive | –
23 | CC1=c2c(oc3cc(O)c(Nc4c(C)cc(O)cc4O)c(C)c23)=CC(=O)C1=Nc1c(C)cc(O)cc1O | 3.16 µM (active) | –
24 | O=C(O)CC(c1ccccc1)n1cnnn1 (centres undefined) | inactive | –
25 | COc1ccc(C(=O)c2ccccc2)c(O)c1 | inactive | –

Row | SMILES | AC50 | activity, negative = inhibition
26 | CCNC(=O)COC(=O)c1cc(=O)[nH]c2ccccc12 | inactive | –
27 | c1c[nH]c(CN2CCN(Cc3ncc[nH]3)CC2)n1 | – | -13% [at 11.4 µM]
28 | O=C(O)c1cccc(OCCO)c1 | – | -19% [at 11.4 µM]
29 | Cc1cc(C)c(C(N)=O)c(NC(=O)Nc2ccccc2)n1 | inactive | –
30 | CCSc1nnc(-c2ccc(Cl)cc2)c2ccccc12 | 2 µM (active) | –
31 | CCOC(=O)c1nn(-c2ccccc2)c(-c2ccccc2)c1C(=O)c1ccccc1 | 10 µM (active) | –
32 | CC(C)C[C@H](NC(=O)[C@@H](O)[C@@H](N)Cc1ccccc1)C(=O)O | inactive | –
33 | CC(=O)Nc1ccc(S(=O)(=O)N=S(C)C)cc1 | inactive | –
34 | COc1cccc(CSc2nnc(C(F)(F)F)n2Cc2ccc(F)cc2)c1 | 11.2 µM (active) | –
35 | N#Cc1cccc(NC(=O)N2CCCC3(CCN(C(=O)c4csnn4)CC3)C2)c1 | inactive | –
36 | COC(=O)c1cc(C#N)c(NCc2ccc(Cl)cc2Cl)nc1C | inactive | –
37 | C[C@@H](C(=O)NCCc1c[nH]c2ccccc12)[C@@H]1C[C@@]1(C)[C@@H](NC(=O)OCc1ccccc1)c1ccccc1 | 2.51 µM (active) | –
38 | C[C@@H]1CCC[C@H](C)N1NC(=O)c1ccc(Cl)c(S(N)(=O)=O)c1 | inactive | –
39 | O=C1CC(c2ccccc2)Cc2nc(N3CCc4ccccc4C3)ncc21 (centres undefined) | 4.47 µM (active) | –
40 | CCNC(=S)NNC(=O)c1cc(CC(C)C)nc2ccccc12 | 2.82 µM (active) | –
41 | O=c1cc(-c2ccccc2)[nH]c2nc(Cl)ccc12 | inactive | –
42 | N#Cc1cc2nc(O)c(O)nc2cc1[N+](=O)[O-] | inactive | –
43 | COC(=O)N1CCC2(CCCN(Cc3ccccc3OC)C2)CC1 | inactive | –
44 | C[C@@H](C1=C(CCN(C)C)Cc2ccccc21)c1ccccn1 | 0.501 µM (active) | –
45 | O=C(Nc1ccccc1C(=O)O)c1ccc2ccccc2n1 | 8.91 µM (active) | –
46 | Oc1c(Cl)cc(C(c2cc(Cl)c(O)c(Cl)c2)C(c2cc(Cl)c(O)c(Cl)c2)c2cc(Cl)c(O)c(Cl)c2)cc1Cl | 0.1 µM (active) | –
47 | CC(C)COC[C@H](CN(Cc1ccccc1)c1ccccc1)N1CCCC1 | inactive | –
48 | CSc1nc(N)c2ncn([C@@H]3O[C@@H](COP(=O)(O)OP(=O)(O)O)[C@@H](O)[C@H]3O)c2n1 | inactive | –
49 | COc1ccc(C[C@@H]2c3cc(OC)c(OC)cc3CC[N@+]2(C)CCC(=O)OCCCCCOC(=O)CC[N@@+]2(C)CCc3cc(OC)c(OC)cc3[C@H]2Cc2ccc(OC)c(OC)c2)cc1OC | inactive | –
50 | COc1cccc([C@H](O)Cn2cc(-c3ccc(CON=C(C)C)cc3)nn2)c1 | – | -13.3% [at 11.4 µM]

Row | SMILES | AC50 | activity, negative = inhibition
51 | CCOC(=O)CCCc1c[nH]c2ccccc12 | 7.94 µM (active) | –
52 | COC(=O)N1CCC2(CC1)CN(C(=O)Nc1ccccc1)C2 | inactive | –
53 | O=c1c(-c2ccc(F)c(F)c2)nc2cncnc2n1C1CC1 | inactive | –
54 | CO/N=C(/CNC(=O)c1ccc(Cl)cc1Cl)c1ccc(Cl)cc1 | 1.12 µM (active) | –
55 | O=C(Nc1c(C(=O)N2CCCCC2)cnn1-c1ccccc1)c1ccco1 | inactive | –
56 | Cc1c(NC(=O)NC(C)N2C(=O)C3C4C=CC(C4)C3C2=O)c(=O)n(-c2ccccc2)n1C (centres undefined) | inactive | –
57 | CCCN1C[C@H](CSC)C[C@H]2c3cccc4[nH]cc(c34)C[C@@H]21 | – | -5.72% [at 25.6 µM]
58 | CCc1ccccc1N1C(=O)c2cccc3c(N4CCOCC4)c([N+](=O)[O-])cc(c23)C1=O | 15.8 µM (active) | –
59 | CCN(c1ccccc1)S(=O)(=O)c1ccc(NC(=S)NC(=O)c2ccc(Br)o2)cc1 | 1.58 µM (active) | –
60 | O=C(c1ccccc1-c1nc(-c2ccccc2)no1)N1CCOCC1 | 14.1 µM (active) | –
61 | COC(=O)c1cc(OC)c(OC)cc1NC(=S)N1CCN(C)CC1 | inactive | –
62 | CN(C)C(N)=NCCC[C@H](N)C(=O)O | inactive | –
63 | c1ccc(CCN2CCN=C2Cc2ccccc2)cc1 | – | -8.28% [at 11.4 µM]
64 | Clc1ccccc1CSc1nnc(-c2ccncc2)o1 | 0.447 µM (active) | –
65 | C=C(C)c1cccc(C(C)(C)NC(=O)Nc2cc(C)ccc2OC)c1 | 10 µM (active) | –
66 | CN1CCN(CN2C(=O)C3C4C=CC(C3C2=O)C2C3C(=O)N(CN5CCN(C)CC5)C(=O)C3C42)CC1 (centres undefined) | – | -2.91% [at 11.4 µM]
67 | C=C[C@@]1(C)CC(=O)[C@@]2(O)[C@@]3(C)[C@@H](O)CCC(C)(C)[C@@H]3[C@H](O)[C@H](OC(C)=O)[C@@]2(C)O1 | inactive | –
68 | CC(Oc1ccc(Cl)cc1)C(=O)/C=C/N(C)C (centres undefined) | 12.6 µM (active) | –
69 | Cc1nnc(-c2cccc(Br)c2)c2cn(-c3ccc(Br)cc3)nc12 | 2 µM (active) | –
70 | Cc1cc(Nc2ccccc2)nc(N)n1 | inactive | –
71 | Cc1oc(-c2ccccc2F)nc1CSCC(=O)NCc1ccc2c(c1)OCO2 | 4.47 µM (active) | –
72 | C/C(=N\OC(=O)c1ccccc1)c1cc(-c2ccc(Cl)cc2)no1 | inactive | –
73 | O=C(O)c1ccccc1C(=O)Nc1nccs1 | inactive | –
74 | CC(C)Cc1nnc(NC(=O)c2ccc([N+](=O)[O-])cc2)s1 | inactive | –
75 | N#Cc1ccc(CN2CC3(CCN(C(=O)c4cccc(F)c4)CC3)C2)cc1 | inactive | –

Row | SMILES | AC50 | activity, negative = inhibition
76 | Cc1ccc(C(=O)O/N=C\c2ccc(N3CCCCC3)c([N+](=O)[O-])c2)cc1 | 2.24 µM (active) | –
77 | COC(=O)[C@@]1(Cc2ccc(F)cc2)[C@H]2c3cc(C(=O)N4CCCC4)n(Cc4ccc(S(C)(=O)=O)cc4)c3C[C@H]2CN1C(=O)c1ccccc1 | 25.1 µM (active) | –
78 | O=c1c2ccccc2nc2n1CCc1c-2[nH]c2ccccc12 | inactive | –
79 | CCc1cccc(CC)c1NC(=O)CN(CC(=O)O)CC(=O)O | inactive | –
80 | CC(C)CSC[C@@H]1O[C@H](n2cnc3c(N)nccc32)[C@H](O)[C@@H]1O | – | 3.85% [at 11.4 µM]
81 | CCCNC(=S)Nc1ccc(Br)cc1 | 14.1 µM (active) | –
82 | O=c1cc(CN2CCN(c3ccc(F)cc3)CC2)c2cc3c(cc2o1)CCCC3 | inactive | –
83 | C=CCSc1nnc2c(n1)OC(c1c(C)[nH]n(-c3ccccc3)c1=O)Nc1ccccc1-2 (centres undefined) | 0.447 µM (active) | –
84 | COC(=O)N1CCC2(CCCN(C(c3ccccc3)c3ccccc3)C2)CC1 | 31.6 µM (active) | –
85 | Cc1c(O)c(=O)n(-c2ccccc2)n1C | inactive | –
86 | CN(Cc1ccccc1)C(=O)CC(c1ccccc1)c1cc(Cl)ccc1O (centres undefined) | 4.47 µM (active) | –
87 | C[N+](C)(C)c1ccc([C@H](N)C(=O)O)cc1 | – | -14.1% [at 11.4 µM]
88 | CCOc1ccc(NCc2nnc(SCc3ccccc3Cl)n2-c2ccccc2)cc1 | 7.94 µM (active) | –
89 | O=C(O)CP(=O)(O)O | inactive | –
90 | C[C@@H](CCc1ccccc1)NC[C@H](O)c1ccc(O)c(C(N)=O)c1 | inactive | –
91 | COc1ccc(NC(=O)C2CC(=O)NC3=C2C(=O)CC(C)(C)C3)cc1 (centres undefined) | inactive | –
92 | Cn1c([N+](=O)[O-])cnc1COC(N)=O | inactive | –
93 | O=S(=O)(c1ccccc1)N1CCC2(CCCN(c3ccccn3)C2)CC1 | 1 µM (active) | –
94 | c1ccc2c(CSc3nnc(-c4ccncc4)o3)cccc2c1 | 0.178 µM (active) | –
95 | Cc1ccc(OCc2ccc(C(=O)Nc3nccs3)o2)cc1C | 10 µM (active) | –
96 | CN1CCc2cc(NC(=O)Nc3cccnc3)ccc21 | inactive | –
97 | CCOC(=O)c1ccc(NC(=O)C2(c3ccc(OC)cc3)CCOCC2)cc1 | 5.62 µM (active) | –
98 | Cc1nc2cnc(Oc3cccc(Cl)c3)nc2n(CCc2ccccc2)c1=O | inactive | –
99 | O=C(NC[C@@H](O)CO)c1c(I)c(C(=O)NC[C@@H](O)CO)c(I)c(N(CCO)C(=O)CO)c1I | inactive | –
